For four molecules, outcome and AC50 results are on record in PubChem BioAssay (EPA / NIEHS).

The structures appear in SMILES notation. The source made the active and inactive calls. Rule for the calls: active = hit-call score of the fitted dose curve at least 0.9, where 1 is the maximum; inactive = score below 0.9.

The nature of assay [1]: ATG_E_Box_CIS: Attagene CIS-FACTORIAL HepG2 Assay for human Enhancer Box (E-box) (AID 2282936). To be noted: HepG2 E-box cis-reporter transcription, actives raise or lower the signal. Put shortly:
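DMSO served as negative control and baseline for bidirectional fitting. Human hepatoma HepG2 cells, transiently transfected with cis-reporter constructs, were dosed 24 h; reporter mRNA read by RT-PCR and capillary electrophoresis.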

The nature of assay [2]: ATG_M_61_CIS: Attagene CIS-FACTORIAL HepG2 Assay for M61 Transcription Factor (Internal Marker) (AID 2282937). To be noted: HepG2 Attagene CIS-FACTORIAL M61 internal marker reporter; actives raise or lower the signal. In outline: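 HepG2 cells transiently transfected with cis-element-driven multiple reporter transcription units, dosed for 24 h. Reporter mRNA measured by RT-PCR, 6-FAM primer-extension labelling, HpaI digestion and capillary electrophoresis; bidirectional fit versus DMSO baseline.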

Assay [3] can be described thus: ATG_EGR_CIS: Attagene CIS-FACTORIAL HepG2 Assay for human Early Growth Response 1 (EGR1) (AID 2282938). To be noted: HepG2 Attagene CIS-FACTORIAL EGR reporter mRNA; actives raise or lower the signal. Put shortly:
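HepG2 cells transiently transfected with cis-promoter-driven multiplexed reporter transcription units; reporter mRNA measured 24 h after compound dosing by RT-PCR, 6-FAM primer extension, HpaI digestion and capillary electrophoresis. Bidirectional fit versus DMSO baseline.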

Assay [4] can be described thus: ATG_M_19_CIS: Attagene CIS-FACTORIAL HepG2 Assay for M19 Transcription Factor (Internal Marker) (AID 2282939). To be noted: HepG2 Attagene CIS-FACTORIAL M19 internal marker reporter; actives raise or lower the signal. Put shortly:
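Chemical-treated HepG2 (24 h) with MRTU constructs; reporter transcripts detected by fluorescent RT-PCR fragment analysis on capillary electrophoresis. Internal background marker, DMSO as baseline.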

The nature of assay [5]: ATG_ERE_CIS: Attagene CIS-FACTORIAL HepG2 Assay for Estrogen Response Element (ERE) (AID 2282940). To be noted: HepG2 ERE cis-reporter, Attagene RNA transcript; actives raise or lower the signal. In outline:
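Human liver cells (HepG2) bearing transiently transfected, promoter-regulated reporter units were exposed 24 h. Reporter mRNA induction was detected by capillary electrophoresis of labelled RT-PCR products and fitted bidirectionally to DMSO.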

A short description of assay [6]: ATG_Ets_CIS: Attagene CIS-FACTORIAL HepG2 Assay for human Erythroblast Transformation Specific (ETS) (AID 2282941). To be noted: HepG2 ETS cis-reporter transcription, actives raise or lower the signal. In outline: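 Steps: transfect HepG2 with multiple reporter units; treat compound 24 h; isolate RNA, DNase-treat, reverse-transcribe; PCR-amplify, label with 6-FAM, digest with HpaI; separate by capillary electrophoresis. Activity fitted both directions versus DMSO.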

Assay [7] addresses Hepatocyte nuclear factor 3-beta (Homo sapiens) (UniProt Q9Y261). The assay can be described thus: ATG_FoxA2_CIS: Attagene CIS-FACTORIAL HepG2 Assay for human Forkhead box A2 (FOXA2) (AID 2282942). To be noted: HepG2 cis-reporter transcription factor activity, 24 h; actives raise or lower the signal. In outline:
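HepG2 cells transiently transfected with multiple cis-regulated reporter transcription units, dosed for 24 h. Reporter mRNA measured by RT-PCR, 6-FAM labelling, HpaI digestion and capillary electrophoresis; bidirectional fitting against DMSO baseline.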

Assay [8] can be described thus: ATG_FoxO_CIS: Attagene CIS-FACTORIAL HepG2 Assay for human Forkhead box O (FoxO) (AID 2282943). To be noted: HepG2 Attagene cis-reporter, FoxO element, mRNA; actives raise or lower the signal. Put shortly:
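HepG2, transient MRTU transfection (cis element, endogenous TFs). Dose 24 h. TriZol RNA → oligo(dT) RT → PCR → 6-FAM primer extension → HpaI cut → CE. Gain/loss vs DMSO.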

A short description of assay [9]: ATG_GATA_CIS: Attagene CIS-FACTORIAL HepG2 Assay for human GATA Binding Protein (AID 2282944). To be noted: HepG2 GATA cis-element reporter, Attagene multiplex mRNA; actives raise or lower the signal. In outline:
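Transfected cis-reporter HepG2 cells were treated with chemicals for 24 hours. Total RNA was then converted to cDNA, amplified with reporter-specific primers and analysed by fluorescent capillary electrophoresis, using DMSO-treated wells as baseline.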

A short description of assay [10]: ATG_GLI_CIS: Attagene CIS-FACTORIAL HepG2 Assay for human Zinc Finger Protein GLI1 (AID 2282945). To be noted: HepG2, Attagene cis-factorial reporter mRNA, GLI element; actives raise or lower the signal. Put shortly: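 Bidirectional curve fits relative to DMSO, using reporter mRNA levels from RT-PCR plus capillary electrophoresis. Cells were HepG2 transiently carrying cis-regulated reporter constructs, harvested 24 h after dosing.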

For assay [11], the target named is Bile acid receptor (Homo sapiens) (UniProt Q96RI1). The assay can be described thus: ATG_IR1_CIS: Attagene CIS-FACTORIAL HepG2 Assay for human Nuclear Receptor Subfamily 1 Group H Member 4 (NR1H4), IR1 submotif (AID 2282946). To be noted: IR1 reporter transcription, actives raise or lower the signal. Put shortly:
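Cells (human HepG2) carry transiently transfected cis-promoter reporter transcription units. Compounds are incubated 24 h, total RNA is reverse-transcribed and amplified, and labelled fragments are resolved by capillary electrophoresis. Curves use DMSO as baseline.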

Assay [12] can be described thus: ATG_GRE_CIS: Attagene CIS-FACTORIAL HepG2 Assay for human Glucocorticoid Response Elements (GRE) (AID 2282947). To be noted: HepG2 GRE cis-reporter, Attagene multiplex mRNA; actives raise or lower the signal. In outline:
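Assay uses human hepatoma HepG2 cells transfected with cis-promoter reporter units, exposed 24 h. mRNA from reporters detected by RT-PCR plus capillary electrophoresis; DMSO serves as negative control and baseline.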

Assay [13] in a line: ATG_ISRE_CIS: Attagene CIS-FACTORIAL HepG2 Assay for human Interferon Regulatory Factor 1 (IRF1) binding to an Interferon-Stimulated Response Element (ISRE) (AID 2282948). To be noted: HepG2 ISRE cis-reporter (Attagene), mRNA transcription readout; actives raise or lower the signal. Put shortly:
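Transfected HepG2 (multiple reporter transcription units, cis elements) dosed 24 h. RNA → oligo(dT) RT → PCR → 6-FAM primer extension → HpaI → CE. DMSO = negative control/baseline.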

A short description of assay [14]: ATG_M_32_CIS: Attagene CIS-FACTORIAL HepG2 Assay for M32 Transcription Factor (Internal Marker) (AID 2282949).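 Note: background control marker of the multiplexed CIS panel rather than a real target.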 To be noted: HepG2 Attagene cis-factorial M32 reporter, mRNA; actives raise or lower the signal. In outline:
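Internal background marker read-out: RT-PCR/capillary electrophoresis fluorescence of reporter transcripts from transiently transfected HepG2 cells after 24 h chemical exposure. Activity fitted bidirectionally relative to DMSO negative control.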

The nature of assay [15]: ATG_M_06_CIS: Attagene CIS-FACTORIAL HepG2 Assay for M06 Transcription Factor (Internal Marker) (AID 2282950). To be noted: HepG2 Attagene CIS-FACTORIAL M06 internal marker reporter; actives raise or lower the signal. In outline: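 Cells (HepG2, transiently carrying cis-driven reporter units) receive chemical for 24 h before RNA isolation. Reporter cDNA is PCR-amplified, FAM-labelled by primer extension, HpaI-digested and sized on a capillary analyser.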

Assay [16] has as its target Hypoxia-inducible factor 1-alpha (Homo sapiens) (UniProt Q16665). The assay can be described thus: ATG_HIF1a_CIS: Attagene CIS-FACTORIAL HepG2 Assay for human Hypoxia Inducible Factor 1 (HIF1A) (AID 2282951). To be noted: HepG2 Attagene cis-factorial HIF1a reporter transcription; actives raise or lower the signal. In outline: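 HepG2 cells transiently transfected with multiplexed cis-promoter reporter units; reporter mRNA read 24 h after dosing by RT-PCR, 6-FAM primer-extension labelling, HpaI digestion and capillary electrophoresis. Bidirectional fit versus DMSO baseline.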

The target in assay [17] is Hepatocyte nuclear factor 6 (Homo sapiens) (UniProt Q9UBC0). The assay can be described thus: ATG_HNF6_CIS: Attagene CIS-FACTORIAL HepG2 Assay for human Hepatocyte Nuclear Factor 6 (HNF6) (AID 2282952). To be noted: HepG2 Attagene cis-factorial HNF6 reporter transcription; actives raise or lower the signal. In outline:
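Cells are HepG2 carrying transiently transfected cis-promoter reporter units. Treatment lasts 24 h, after which reporter transcripts are reverse-transcribed, amplified, FAM-labelled and sized by capillary electrophoresis. DMSO serves as baseline.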

Assay [18] in a line: ATG_MRE_CIS: Attagene CIS-FACTORIAL HepG2 Assay for human Metal Responsive Element (MRE) (AID 2282954). To be noted: HepG2 MRE cis-reporter transcription, Attagene multiplex; actives raise or lower the signal. In outline:
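After a 24 h chemical exposure, transiently transfected HepG2 cells yield RNA whose reporter sequences are amplified, FAM-labelled and sized by capillary electrophoresis. Curves are fitted bidirectionally relative to DMSO.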

A short description of assay [19]: ATG_PBREM_CIS: Attagene CIS-FACTORIAL HepG2 Assay for human Phenobarbital-responsive Enhancer Module (PBREM) (AID 2282955). To be noted: HepG2 PBREM cis-reporter, Attagene multiplexed transcription; actives raise or lower the signal. Put shortly: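 HepG2 cells transiently transfected with multiple cis-regulated reporter transcription units; endogenous factor activity at the PBREM element measured as reporter mRNA 24 h after dosing, via RT-PCR and capillary electrophoresis of fluorescent fragments; bidirectional fitting versus DMSO.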

In assay [20] the target is Heat shock factor protein 1 (Homo sapiens) (UniProt Q00613). The assay can be described thus: ATG_HSE_CIS: Attagene CIS-FACTORIAL HepG2 Assay for human Heat Shock Transcription Factor 1 (HSE) (AID 2282953). To be noted: HepG2 HSE cis-reporter, Attagene RNA transcription; actives raise or lower the signal. In outline: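 Liver-derived HepG2 cells carry transiently introduced multiple reporter units governed by cis promoters. Reporter RNA measured 24 h post-dose through reverse transcription, PCR amplification, fluorescent labelling and capillary electrophoresis, normalised to DMSO.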
Chain of Heat shock factor protein 1 (Homo sapiens) (Q00613 whole entry, looked up): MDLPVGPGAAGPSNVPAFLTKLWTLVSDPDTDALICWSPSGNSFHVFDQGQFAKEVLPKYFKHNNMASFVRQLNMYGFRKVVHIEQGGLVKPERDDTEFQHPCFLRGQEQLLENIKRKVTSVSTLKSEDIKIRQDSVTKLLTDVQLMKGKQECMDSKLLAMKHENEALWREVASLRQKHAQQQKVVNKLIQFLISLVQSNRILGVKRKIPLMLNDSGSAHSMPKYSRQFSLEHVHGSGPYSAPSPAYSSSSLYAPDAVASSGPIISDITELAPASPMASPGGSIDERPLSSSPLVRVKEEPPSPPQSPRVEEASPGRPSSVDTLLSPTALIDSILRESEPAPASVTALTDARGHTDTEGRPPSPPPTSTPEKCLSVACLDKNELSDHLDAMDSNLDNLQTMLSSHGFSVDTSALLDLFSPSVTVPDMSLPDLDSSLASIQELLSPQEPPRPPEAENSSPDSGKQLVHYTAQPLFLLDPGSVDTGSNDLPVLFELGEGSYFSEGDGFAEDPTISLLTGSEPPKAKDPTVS

Chain of Hypoxia-inducible factor 1-alpha (Homo sapiens) (Q16665 whole entry, looked up): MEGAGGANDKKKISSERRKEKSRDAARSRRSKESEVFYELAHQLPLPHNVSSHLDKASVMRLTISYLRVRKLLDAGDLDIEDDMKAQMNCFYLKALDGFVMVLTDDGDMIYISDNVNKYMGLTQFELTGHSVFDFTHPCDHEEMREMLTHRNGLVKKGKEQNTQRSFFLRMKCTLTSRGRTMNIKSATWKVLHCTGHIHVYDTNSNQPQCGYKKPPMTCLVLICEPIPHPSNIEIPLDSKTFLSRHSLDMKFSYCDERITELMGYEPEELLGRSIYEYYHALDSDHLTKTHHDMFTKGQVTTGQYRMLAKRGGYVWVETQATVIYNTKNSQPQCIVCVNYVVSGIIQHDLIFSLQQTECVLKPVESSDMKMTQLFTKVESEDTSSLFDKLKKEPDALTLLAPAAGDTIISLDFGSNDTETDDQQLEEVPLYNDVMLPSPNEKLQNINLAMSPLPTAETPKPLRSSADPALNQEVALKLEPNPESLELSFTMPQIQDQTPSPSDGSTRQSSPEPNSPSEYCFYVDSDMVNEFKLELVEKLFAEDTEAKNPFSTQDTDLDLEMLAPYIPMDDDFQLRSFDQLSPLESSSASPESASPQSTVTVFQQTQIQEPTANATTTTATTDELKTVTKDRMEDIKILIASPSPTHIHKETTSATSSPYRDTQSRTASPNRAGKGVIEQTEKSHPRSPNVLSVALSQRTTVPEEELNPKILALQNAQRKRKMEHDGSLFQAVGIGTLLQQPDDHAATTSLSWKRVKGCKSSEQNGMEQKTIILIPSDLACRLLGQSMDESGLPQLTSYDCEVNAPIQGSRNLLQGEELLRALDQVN
Chain of Hepatocyte nuclear factor 3-beta (Homo sapiens) (Q9Y261 whole entry, looked up): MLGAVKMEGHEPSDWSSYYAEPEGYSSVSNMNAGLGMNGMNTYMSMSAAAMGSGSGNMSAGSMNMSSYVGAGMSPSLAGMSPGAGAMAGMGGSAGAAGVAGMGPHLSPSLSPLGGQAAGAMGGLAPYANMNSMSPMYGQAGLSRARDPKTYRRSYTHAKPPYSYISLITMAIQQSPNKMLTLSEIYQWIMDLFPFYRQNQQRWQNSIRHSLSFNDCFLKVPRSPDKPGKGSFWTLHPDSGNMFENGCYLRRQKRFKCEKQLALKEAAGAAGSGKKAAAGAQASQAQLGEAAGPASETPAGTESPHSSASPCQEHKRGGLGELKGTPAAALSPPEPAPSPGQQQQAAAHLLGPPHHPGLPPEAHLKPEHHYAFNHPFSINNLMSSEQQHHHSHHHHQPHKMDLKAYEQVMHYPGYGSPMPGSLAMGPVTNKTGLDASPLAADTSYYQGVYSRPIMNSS
Chain of Hepatocyte nuclear factor 6 (Homo sapiens) (Q9UBC0 whole entry, looked up): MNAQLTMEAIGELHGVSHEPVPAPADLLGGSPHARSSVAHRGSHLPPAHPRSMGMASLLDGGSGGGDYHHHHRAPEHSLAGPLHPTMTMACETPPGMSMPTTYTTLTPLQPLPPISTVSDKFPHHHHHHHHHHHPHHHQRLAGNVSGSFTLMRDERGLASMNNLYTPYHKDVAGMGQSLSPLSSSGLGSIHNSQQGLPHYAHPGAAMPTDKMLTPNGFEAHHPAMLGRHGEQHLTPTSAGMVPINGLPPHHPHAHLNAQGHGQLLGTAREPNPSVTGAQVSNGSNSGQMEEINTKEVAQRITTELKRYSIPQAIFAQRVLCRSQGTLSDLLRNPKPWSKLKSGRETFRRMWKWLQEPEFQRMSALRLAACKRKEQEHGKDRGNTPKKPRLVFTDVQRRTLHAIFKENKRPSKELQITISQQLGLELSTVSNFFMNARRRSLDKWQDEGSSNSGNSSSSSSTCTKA
Chain of Bile acid receptor (Homo sapiens) (Q96RI1 whole entry, looked up, the tested form may be a part): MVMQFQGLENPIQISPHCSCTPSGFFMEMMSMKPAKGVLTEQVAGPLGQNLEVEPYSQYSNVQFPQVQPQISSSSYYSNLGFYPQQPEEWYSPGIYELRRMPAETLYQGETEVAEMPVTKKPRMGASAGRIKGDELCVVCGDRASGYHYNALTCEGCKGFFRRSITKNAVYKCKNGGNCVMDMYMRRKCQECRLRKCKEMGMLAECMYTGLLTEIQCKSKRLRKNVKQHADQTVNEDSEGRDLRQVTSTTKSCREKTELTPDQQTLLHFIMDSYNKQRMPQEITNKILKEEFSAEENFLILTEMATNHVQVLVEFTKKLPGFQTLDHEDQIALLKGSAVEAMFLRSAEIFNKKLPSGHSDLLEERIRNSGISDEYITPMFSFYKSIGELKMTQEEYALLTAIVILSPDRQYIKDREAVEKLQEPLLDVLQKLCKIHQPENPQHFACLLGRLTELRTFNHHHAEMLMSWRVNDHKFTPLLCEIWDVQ

`CC1=NN(c2cc(S(=O)(=O)O)ccc2Cl)C(=O)C1N=Nc1ccccc1` (stereo unspecified): the result in assay [1], in assay [2], in assay [3], in assay [4], in assay [5] and in assay [6] was inactive. The call in assay [7], in assay [8], in assay [9], in assay [10], in assay [11] and in assay [12] was inactive. Further, the outcome in assay [13], in assay [14], in assay [15], in assay [16], in [17] and in assay [18] was inactive. The outcome in assay [19] was inactive.

Turning to `Nc1nc2ccccc2[nH]1`, the result in assay [1], in [2], in [3], in assay [4], in [6] and in assay [7] was inactive. The result in assay [8], in [9], in assay [10], in [11], in assay [12] and in assay [13] was inactive. For the same molecule, the outcome in [14], in assay [15], in assay [16], in assay [17], in [20] and in assay [18] was inactive. For the same molecule, the AC50 (commonly the concentration giving half of the maximal activity seen) in assay [5] was 77.9 µM (active).

On to `CC(C)(c1cc(Br)c(OCCO)c(Br)c1)c1cc(Br)c(OCCO)c(Br)c1`, for which the result in assay [1], in assay [2], in assay [5], in assay [8], in assay [9] and in assay [10] was inactive. Besides, the result in assay [15] and in assay [19] was inactive. The AC50 in [3] was 10.5 µM (active); in assay [4] it was 44.5 µM (active); in assay [6], 43.7 µM (active); in assay [7] it was 44.2 µM (active); in assay [11], 7.14 µM (active); in assay [12] it was 44.2 µM (active). Moreover, the AC50 was 7 µM (active) in [13]; 22.9 µM (active) in assay [14]; 6.89 µM (active) in assay [16]; 21.5 µM (active) in assay [20]; 18.4 µM (active) in [18].

Turning to `O=C(O)CC(C(=O)O)C(CC(=O)O)C(=O)O` (stereo unspecified), the result in assay [1], in [2], in assay [3], in assay [4], in assay [5] and in assay [6] was inactive. Moreover, the molecule was classed as inactive in assay [7], in assay [8], in assay [9], in [10], in [11] and in assay [12]. Also, the result in assay [13], in assay [14], in assay [15], in [16], in assay [17] and in assay [20] was inactive. Moreover, in assay [18], the call was inactive.
